CYP2C9 activ: CYP2C9 (human) activation | P11712 | recombinant CYP2C9, luciferin-H conversion, luminescence; active compounds read high; factor 1 = untreated enzyme, 0 = blocked | activation factor at 5 µM | actives 1.4% (n = 96,000) | AID 1024;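 active = activation factor of 2 or more for CYP2C9 at a 5 µM dose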;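 note: 0 = sulfaphenazole-blocked wells and 1 = vehicle-only wells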
Target sequence (P11712 whole entry, looked up): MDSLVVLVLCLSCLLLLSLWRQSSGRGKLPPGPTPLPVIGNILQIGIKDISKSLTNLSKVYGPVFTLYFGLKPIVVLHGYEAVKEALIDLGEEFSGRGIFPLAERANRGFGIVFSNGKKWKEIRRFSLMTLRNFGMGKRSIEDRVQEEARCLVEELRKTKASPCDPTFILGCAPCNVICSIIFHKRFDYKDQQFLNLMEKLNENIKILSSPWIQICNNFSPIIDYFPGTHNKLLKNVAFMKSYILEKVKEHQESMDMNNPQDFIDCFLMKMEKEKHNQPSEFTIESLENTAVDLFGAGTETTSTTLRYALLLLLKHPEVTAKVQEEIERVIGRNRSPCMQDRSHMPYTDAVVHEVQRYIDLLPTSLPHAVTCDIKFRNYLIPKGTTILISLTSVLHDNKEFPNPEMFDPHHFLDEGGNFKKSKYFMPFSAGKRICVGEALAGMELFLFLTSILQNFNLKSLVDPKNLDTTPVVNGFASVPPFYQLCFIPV
CYP2C19 activ: activators of human cytochrome P450 2C19. P33261. recombinant CYP2C19, luciferin-H EGE luminescence; active compounds read high; 0 = fully inhibited enzyme, 1 = untreated enzyme. activation factor at 5 µM. 96,000 tested, under 10 active. AID 1025;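 active = activation factor of at least 2 at 5 µM in the primary screen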;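 note: 0 = wells with 2.5 mM tranylcypromine and 1 = vehicle-only wells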
CYP2C19 inhib: inhibitors of human CYP2C19; P33261; CYP2C19 Supersomes, luciferin-H EGE luminescence, 30 min; inhibition, % at 5 µM; actives 21% (n = 96,000);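 active = CYP2C19 inhibition above a set limit at 5 µM in the primary screen, cut at about 50% in these data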;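 note: plate controls were negative control wells for no effect and 2.5 mM tranylcypromine positive control for full effect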
CYP2C9 inhib: blocks human cytochrome P450 2C9; P11712; actives 20% (n = 96,000); inhibition, % at 5 µM; CYP2C9 Supersomes, luciferin-H conversion, luminescence; AID 777;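 active = blocking of liver enzyme CYP2C9 beyond about 50% at 5 µM, limit read from the data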
Numbers without * were called inactive. Compounds with a hit are over-represented: about 31% of the library has one in this group of screens.

SMILES | CYP2C9 activ | CYP2C19 activ | CYP2C19 inhib | CYP2C9 inhib
COc1ccc(CC(=O)OCC(=O)Nc2ncc(Cl)cc2Cl)cc1 | 0.5 | 0.4 | 64* | 53*
CC(C)(C)C(=O)N1CCC(O)(CS(=O)(=O)Cc2ccccc2Cl)CC1 | 0.9 | 0.9 | 13 | 14
Cc1c(NC(=O)C2(c3ccccc3)CCCC2)c(=O)n(-c2ccccc2)n1C | 1.1 | 0.9 | 7 | -14
COC(=O)CNC(=O)CN1C(=O)N(c2cccc(Cl)c2)C(N(O)C(=O)Nc2cccc(Cl)c2)C1(C)C (stereo not drawn) | 0.8 | 0.8 | 17 | 21
Cc1ccccc1NS(=O)(=O)c1ccc(OCC(=O)N2CCCCC2)cc1 | 1 | 0.8 | 22 | 2
CCN(CC)S(=O)(=O)c1cc(NC(=O)Cn2cnc3ccccc3c2=O)ccc1C | 0.5 | 0.6 | 42 | 53*
O=C(NNc1ncc(C(F)(F)F)cc1Cl)c1c(Cl)cccc1Cl | 2.4* | 0.7 | 33 | -142
COc1ccccc1N1CCN(C(c2cc3ccc(C)cc3[nH]c2=O)c2nnnn2C2CCCC2)CC1 (stereo not drawn) | 0.1 | 0.3 | 72* | 91*
COc1ccc(S(=O)(=O)NCc2ccco2)c2ccccc12 | 2* | 0.5 | 47 | -104
O=C(O)c1ccc(N2Cc3ccccc3C2)cc1O | 0.5 | 0.5 | 48 | 53*
O=C(NCCn1cccc1)c1cccc2ccccc12 | 1.7 | 0.8 | 24 | -71
COc1ccc(-c2nn3cnnc3s2)cc1OC | 0.9 | 0.6 | 36 | 13
CCc1nc(SCC(=O)c2ccc(C)c(C)c2)n[nH]1 | 2.3* | 0 | 97* | -133
O=C(c1ccc(S(=O)(=O)N2CCOCC2)cc1)N1CCc2ccccc2C1 | 1 | 1 | 1 | -1
CCOC(=O)c1cn2nc(-c3ccc(OC)cc3)cc2nc1C1CCN(C(=O)OC(C)(C)C)CC1 | 0.4 | 0.8 | 20 | 63*
Cc1nc2nc(-c3cccnc3)[nH]n2c(=O)c1Cc1ccccc1 | 0.9 | 1 | -4 | 9
OC1(C2(O)CC(c3ccccc3)ON2)CCCCC1 (stereo not drawn) | 0.9 | 0.2 | 77* | 10
Cc1ccc(S(=O)(=O)N/N=C2/CC(c3ccccc3)Oc3ccccc32)cc1 (stereo not drawn) | 0.2 | 0.7 | 31 | 80*
Fc1ccc(Sc2nc(-c3ccccc3)nnc2C(F)(F)F)cc1 | 0.6 | 0.9 | 14 | 38
CN(CC(=O)N1CCN(C2CCCCC2)CC1)S(=O)(=O)c1cccc2nsnc12 | 0.9 | 1.1 | -10 | 12
S=c1nc(-c2ccccc2)n(CCCn2ccnc2)c2c1CCCC2 | 0.9 | 1.1 | -9 | 7
COCCn1c(=O)[nH]c2cc(C(=O)NC(C)C)ccc2c1=O | 1 | 1.1 | -6 | 0
c1ccc(-n2nc3c(ccc4cnnc43)[nH]2)cc1 | 0.4 | 0.7 | 32 | 60*
CCc1ccc(C2C(C(=O)O)c3ccccc3C(=O)N2C)cc1 (stereo not drawn) | 0.8 | 1 | 3 | 18
CCOC(=O)C(C)(C)C(=O)C(C)(C)C(O)c1ccccn1 (stereo not drawn) | 1 | 0.5 | 51* | -1
SMILES | CYP2C9 activ | CYP2C19 activ | CYP2C19 inhib | CYP2C9 inhib
Cc1cccc(NC(=O)c2cc(S(=O)(=O)c3ccccc3)ccc2Cl)c1 | 0.1 | 0.2 | 80* | 94*
CCOC(=O)c1cnc(SCC(C)C)nc1N | 0.5 | 0.5 | 50* | 50
COc1ccc2c(c1)CCc1c(C(=O)NCCc3ccc(OC)c(OC)c3)noc1-2 | 0.5 | 0.7 | 33 | 54*
CCOC(=O)C1CCCN(S(=O)(=O)c2cc(OCC(N)=O)c(C)cc2Cl)C1 (stereo not drawn) | 1.2 | 0.1 | 91* | -18
COC(=O)c1ccccc1Sc1c(/C=N/OC(=O)c2ccccc2)c(C(F)(F)F)nn1C | 0.1 | 0.6 | 39 | 91*
Cc1nnc(SCCn2c(Br)nc3c2c(=O)[nH]c(=O)n3C)s1 | 0.9 | 1 | 1 | 14
Cc1ccc(/C=c2\sc3nc(-c4ccco4)nn3c2=O)o1 | 1.2 | 0.8 | 22 | -16
Cc1cc2oc(C(=O)NCc3ccncc3)c(C)c2cc1C | 0 | 0 | 98* | 97*
CC(Sc1nncn1C)C(=O)Nc1nnc(-c2ccccc2)s1 (stereo not drawn) | 0.5 | 0.9 | 12 | 51*
COc1ccc(NC(=O)c2cc3ccccc3o2)cc1 | 0.8 | 0.7 | 30 | 19
COc1ccc(S(=O)(=O)Nc2ccc(S(=O)(=O)N3CCCCC3)cc2)cc1C | 0.1 | 0.4 | 58* | 88*
COCCOC(=O)c1c(C)oc2ccc(OCC=C(C)C)cc12 | 0.9 | 0.8 | 20 | 14
O=C(NCc1ccco1)C1CC2CCC1C2 (stereo not drawn) | 1 | 0.7 | 26 | 2
CCN1CCN(C(=O)c2c(-c3c(F)cccc3Cl)noc2C)CC1 | 1.2 | 1 | -5 | -18
CC(C)NC(=O)CSc1nnc(-c2ccncc2)n1-c1ccccc1 | 0.4 | 0.1 | 92* | 58*
CC(C)[C@H](NC(=O)NCc1cccs1)C(=O)O | 1.1 | 1 | -1 | -7
Cc1ccccc1NS(=O)(=O)c1cc(C(N)=O)ccc1C | 0.8 | 0 | 97* | 19
COc1ccc(CCNC(=O)C2CCN(S(=O)(=O)N3CC(C)CC(C)C3)CC2)cc1OC (stereo not drawn) | 0.9 | 1 | -1 | 14
O=C(O)C1CCCN(S(=O)(=O)c2ccc(Br)cc2)C1 (stereo not drawn) | 1.2 | 1.1 | -13 | -23
COc1ccc(/C=N/NC(=O)C2c3ccccc3Oc3ccccc32)c(OC)c1 | 1 | 0.9 | 9 | 4
Cc1ccc(-c2nc(CSCC(=O)N3CCCC3)c(C)o2)cc1 | 0.8 | 0.9 | 10 | 18
CC(C(=O)Nc1cccc([N+](=O)[O-])c1)n1nnc2ccccc21 (stereo not drawn) | 0.2 | 0.5 | 53* | 79*
COc1ccc(-c2nn3c(COc4ccccc4)nnc3s2)cc1OC | 0.4 | 0.7 | 28 | 58*
COc1cc(NS(=O)(=O)c2ccc(NC(=O)/C(=C\c3ccccc3OC)NC(=O)c3ccccc3)cc2)nc(OC)n1 | 1 | 1 | 2 | 2
Cn1c(=O)[nH]c(=O)c2c1nc(CN1CCN(Cc3ccccc3)CC1)n2CC(N)=O | 1.1 | 1.1 | -7 | -11
SMILES | CYP2C9 activ | CYP2C19 activ | CYP2C19 inhib | CYP2C9 inhib
COc1cccc(NC(=O)CSc2nncn2-c2ccccn2)c1 | 0.8 | 0.4 | 62* | 22
CCCCCCn1c(NCC)nc2c1c(=O)[nH]c(=O)n2C | 1.2 | 1 | -2 | -15
c1ccc(Cn2c(CN3CCCC3)nc3ccccc32)cc1 | 0.9 | 0.4 | 58* | 8
COc1cc2[nH]c(=O)n(CCC(=O)N3CCc4ccccc4C3)c(=O)c2cc1OC | 0.9 | 0.9 | 14 | 14
Cc1cccc(-c2nc3ccccc3c3nncn23)c1 | 0.8 | 0.5 | 54* | 16
O=C(O)c1n[nH]c2c1CCCC2 | 2.1* | 1 | 5 | -108
Cc1cc2nc(C)n(CCCNC(=O)Nc3ccc(F)cc3)c2cc1C | 0.4 | 0.7 | 30 | 60*
COC(=O)C1=C(CN2CCSCC2)NC(=O)NC1c1cc(C)ccc1C (stereo not drawn) | 1 | 0.8 | 19 | 0
